Experimental data from PubChem BioAssay (NCATS).
Results filed as inconclusive are left out. Where a call stands in place of a potency, no number is given. Active and inactive are the calls of the source. Calls come from the whole dose curve; as a rule, active = well fitted inhibition curve with a large enough effect; inconclusive = small, poorly fitted or top-dose-only effect; inactive = flat fitted curve, though single readings scatter.

Experiments:
Assay in all cases: qHTS profiling for inhibitors of Plasmodium falciparum proliferation (AID 504749); note: nearly all actives have a fitted effect of over 60% in size
Details in all cases: P. falciparum in erythrocytes, SYBR Green DNA, 72 h; series mostly up to 28.7 µM
ECU = tested on: ECU
Summary of the method: (§1)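 Three-day growth assay of blood-stage parasites in erythrocytes (0.3% parasitemia, 2.5% hematocrit) at 37 C, 5% CO2, quantified by SYBR Green DNA staining after overnight detergent lysis.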

FAB9 = tested on: FAB9
Summary of the method: as §1

GB4 = tested on: GB4
Summary of the method: as §1

HB3 = tested on: HB3
Summary of the method: as §1

ICS = tested on: ICS
Summary of the method: as §1

JCK = tested on: JCK
Summary of the method: as §1

N140 = tested on: N140
Summary of the method: as §1

P93_24 = tested on: P93_24
Summary of the method: as §1

P94_40 = tested on: P94_40
Summary of the method: as §1

PAD = tested on: PAD
Summary of the method: as §1
Potency is the fitted concentration of half-maximal effect.

Structure (SMILES) | Potency (ECU) | Potency (FAB9) | Potency (GB4) | Potency (HB3) | Potency (ICS) | Potency (JCK) | Potency (N140) | Potency (P93_24) | Potency (P94_40) | Potency (PAD)
CC(=O)N(O)CCCCCNC(=O)CCC(=O)N(O)CCCCCNC(=O)CCC(=O)N(O)CCCCCN | inactive | inactive | inactive | inactive | inactive | 10 µM (active) | inactive | inactive | inactive | inactive
O=C1CCC(c2ccc(-n3ccnc3)cc2)=NN1 | inactive | inactive | inactive | inactive | inactive | inactive | inactive | inactive | inactive | inactive
CN=C(NC#N)NCCSCc1csc(N=C(N)N)n1 | inactive | inactive | inactive | inactive | inactive | inactive | inactive | inactive | inactive | inactive
CCOC(=O)n1ccn(C)c1=S | inactive | inactive | inactive | inactive | inactive | inactive | inactive | inactive | inactive | inactive
C[C@]12CCC(=O)C=C1CC[C@H]1[C@@H]3CC[C@](O)(C(=O)CO)[C@@]3(C)C[C@H](O)[C@@]12F | inactive | inactive | inactive | inactive | inactive | inactive | inactive | inactive | inactive | inactive
CC(O)C(=O)O (stereo not given) | inactive | inactive | inactive | inactive | inactive | inactive | inactive | inactive | inactive | inactive
CCCCCCc1ccc(O)cc1O | inactive | inactive | inactive | inactive | inactive | inactive | inactive | inactive | inactive | inactive
CC(C)(C)CC(C)(C)c1ccc(OCCOCC[N+](C)(C)Cc2ccccc2)cc1 | 5.01 µM (active) | 5.01 µM (active) | 3.38 µM (active) | 6.31 µM (active) | 1.26 µM (active) | 6.31 µM (active) | 3.98 µM (active) | 6.31 µM (active) | 5.01 µM (active) | 8.91 µM (active)
O=C(O)CNC(=O)c1ccccc1 | inactive | inactive | inactive | inactive | inactive | inactive | inactive | inactive | inactive | inactive
COc1cc(OC)cc(OC)c1 | inactive | inactive | inactive | inactive | inactive | inactive | inactive | inactive | inactive | inactive
CCC(=O)c1c(O)cc(O)cc1O | inactive | inactive | inactive | inactive | inactive | inactive | inactive | inactive | inactive | inactive
N[C@@H](Cc1cnc[nH]1)C(=O)O | inactive | inactive | inactive | inactive | inactive | inactive | inactive | inactive | inactive | inactive
COc1cc(C(=S)N2CCOCC2)cc(OC)c1OC | inactive | inactive | inactive | inactive | inactive | inactive | inactive | inactive | inactive | inactive
C[C@@H]1CN(CCCn2c3ccccc3c3ccccc32)C[C@H](C)N1 | 10 µM (active) | inactive | 13.5 µM (active) | inactive | 5.01 µM (active) | inactive | 12.6 µM (active) | 5.01 µM (active) | 8.91 µM (active) | 1.78 µM (active)
Cc1cccn2c(=O)c(-c3nnn[nH]3)cnc12 | inactive | inactive | inactive | inactive | inactive | inactive | inactive | inactive | inactive | inactive
CN1C(CCl)Nc2cc(Cl)c(S(N)(=O)=O)cc2S1(=O)=O (stereo not given) | inactive | inactive | inactive | inactive | inactive | inactive | inactive | inactive | inactive | inactive
Cc1c(N(C)CS(=O)(=O)O)c(=O)n(-c2ccccc2)n1C | inactive | inactive | inactive | inactive | inactive | inactive | inactive | inactive | inactive | inactive
Nc1ccc(C(=O)Nc2ccccc2N)cc1 | inactive | inactive | inactive | inactive | inactive | inactive | inactive | inactive | inactive | inactive
Cc1ncc(CSSCc2cnc(C)c(O)c2CO)c(CO)c1O | inactive | inactive | inactive | inactive | inactive | inactive | inactive | inactive | inactive | inactive
CCOC(=O)OC(C)OC1=C(C(=O)Nc2ccccn2)N(C)S(=O)(=O)c2ccccc21 (stereo not given) | inactive | inactive | inactive | inactive | inactive | inactive | inactive | inactive | inactive | inactive
CCn1cc(C(=O)O)c(=O)c2cnc(N3CCCC3)nc21 | inactive | inactive | inactive | inactive | inactive | inactive | inactive | inactive | inactive | inactive
COC(=O)[C@@H]1CC2=CC(=O)CC[C@]2(C)[C@@]23O[C@@H]2C[C@@]2(C)[C@@H](CC[C@@]24CCC(=O)O4)[C@H]13 | inactive | inactive | inactive | inactive | inactive | inactive | inactive | inactive | inactive | inactive

Structure (SMILES) | Potency (ECU) | Potency (FAB9) | Potency (GB4) | Potency (HB3) | Potency (ICS) | Potency (JCK) | Potency (N140) | Potency (P93_24) | Potency (P94_40) | Potency (PAD)
Oc1c(Cl)cc(Cl)cc1Sc1cc(Cl)cc(Cl)c1O | inactive | inactive | inactive | inactive | inactive | inactive | inactive | inactive | inactive | inactive
NC(=NCCCCCCN=C(N)/N=C(\N)Nc1ccc(Cl)cc1)/N=C(\N)Nc1ccc(Cl)cc1 | 2.24 µM (active) | 2 µM (active) | 1.07 µM (active) | 4.47 µM (active) | 0.355 µM (active) | 3.98 µM (active) | 0.004 µM (active) | 1 µM (active) | 3.55 µM (active) | 3.16 µM (active)
CC(=O)Oc1ccc(C(=C2CCCCC2)c2ccc(OC(C)=O)cc2)cc1 | inactive | inactive | inactive | inactive | inactive | inactive | inactive | inactive | inactive | inactive
Cc1ccnc(NS(=O)(=O)c2ccc(N)cc2)n1 | inactive | inactive | inactive | inactive | inactive | inactive | inactive | inactive | inactive | inactive
CC(=O)OCC(=O)NCCCOc1cccc(CN2CCCCC2)c1 | inactive | inactive | inactive | inactive | inactive | inactive | inactive | inactive | inactive | inactive
CCCCN1CCCC1C(=O)Nc1c(C)cc(C)cc1C (stereo not given) | inactive | inactive | inactive | inactive |  | inactive | inactive | inactive | inactive | inactive
CC(Cc1cccc(C(F)(F)F)c1)NCCOC(=O)c1ccccc1 (stereo not given) | inactive | inactive |  | inactive | inactive | inactive | inactive | inactive | inactive | inactive
Cc1cc(N)c2cc(NC(=O)Nc3ccc4nc(C)cc(N)c4c3)ccc2n1 | 10 µM (active) | 5.01 µM (active) | 7.57 µM (active) | 4.47 µM (active) | 5.01 µM (active) | 11.2 µM (active) | 11.2 µM (active) |  | 12.6 µM (active) | 12.6 µM (active)
O=C1c2ccccc2C(=O)C1c1ccccc1 | inactive | inactive | inactive | inactive | inactive | inactive | inactive | inactive | inactive | inactive
COc1ccc(C2C(=O)c3ccccc3C2=O)cc1 | inactive | inactive | inactive | inactive | inactive | inactive | inactive | inactive | inactive | inactive
O=C(CCCN1CCC(O)(c2ccc(Br)cc2)CC1)c1ccc(F)cc1 | inactive | inactive | 5.73 µM (active) |  | 3.55 µM (active) |  |  |  |  | 
COc1ccc(/C=C/C(=O)c2ccc(OC)cc2OC)cc1 | 8.91 µM (active) | 8.91 µM (active) | 7.57 µM (active) | 10 µM (active) | 12.6 µM (active) | 8.91 µM (active) | 11.2 µM (active) | 8.91 µM (active) | 10 µM (active) | 10 µM (active)
COc1cc2c(cc1OC)C(C(C(=O)N(CCc1ccc(OC)c(OC)c1OC)CCc1ccc(OC)c(OC)c1OC)c1ccccc1)=NCC2 (stereo not given) | 2.24 µM (active) | 11.2 µM (active) | 7.57 µM (active) | 5.01 µM (active) | 0.199 µM (active) | 10 µM (active) |  | 2.24 µM (active) | 2.51 µM (active) | 1 µM (active)
C[C@H]1C[C@H]2[C@@H]3CCC4=CC(=O)C=C[C@]4(C)[C@@]3(Cl)[C@@H](O)C[C@]2(C)[C@@]1(O)C(=O)CO | inactive | inactive | inactive | inactive |  | inactive | inactive | inactive | inactive | inactive
CCOC(=O)c1cccc(N)c1 | inactive | inactive |  | inactive | inactive | inactive | inactive | inactive | inactive | inactive
CCOc1ccc(NC(=O)CC(C)O)cc1 (stereo not given) | inactive | inactive | inactive | inactive | inactive | inactive | inactive | inactive | inactive | inactive
COc1cc(NS(C)(=O)=O)ccc1Nc1c2ccccc2nc2ccccc12 | 3.16 µM (active) | 3.98 µM (active) |  | 5.01 µM (active) | 1.58 µM (active) | 3.55 µM (active) | 2 µM (active) | 3.16 µM (active) | 2.51 µM (active) | 1.41 µM (active)
CC(=O)Oc1ccc(C(c2ccc(OC(C)=O)cc2)c2ccccn2)cc1 | inactive | inactive | inactive | inactive | inactive |  | inactive | inactive | inactive | inactive
C=CCc1ccc(O)c(OC)c1 | inactive | inactive | inactive | inactive | inactive | inactive | inactive |  | inactive | inactive
O=S1(=O)c2cccc3cccc(c23)N1CCCN1CCN(c2ccc(F)cc2)CC1 | inactive | inactive | inactive | inactive |  | inactive | inactive | inactive |  | inactive
CCOc1ccc2nc3cc(N)ccc3c(N)c2c1 | 8.91 µM (active) | 7.94 µM (active) |  | 8.91 µM (active) | 4.47 µM (active) | 10 µM (active) | 10 µM (active) | 3.55 µM (active) | 5.62 µM (active) | 7.08 µM (active)
CCCCCCCCCCCCCCCCCC(=O)OCC(O)CO (stereo not given) | inactive | inactive | inactive | inactive | inactive |  | inactive |  | inactive | inactive
